# Test results reported in PubChem BioAssay (Tox21).
# Values joined by “and” are separate entries in the source; they are usually repeats but may differ in a detail not shown here. Identical values can stand only once. Inconclusive results are not listed. Where a call stands in place of a potency, no number is given. The source holds several records for some structures; these can differ, active in one and inactive in another. Active and inactive are the calls of the source. Unless noted, the call rests on the fitted dose curve; in most records, active means well fitted curve in the direction sought with a large enough effect in the repeat runs; inconclusive means weak or mixed curves; inactive means no such curve, though single readings can be large; an effect the other way counts as inactive or inconclusive.
# Experiments:
# [1] = qHTS assay to identify small molecule antagonists of the estrogen receptor alpha (ER-alpha) signaling pathway using the BG1 cell line in the presence of 0.1 nM 17-beta-estradiol - cell viability counter screen (AID 1259241); further: nearly all actives have a fitted effect of over 40% in size
# How it was run: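 CellTiter-Fluor read (30 min, 37C) on ER-alpha/ERE-luc VM7Luc4E2 cells; 22 hr compound treatment; agonist 0.1 nM E2 final; same-well multiplex.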
# [2] = qHTS assay to identify small molecule antagonists of the androgen receptor (AR) signaling pathway using the MDA cell line in the presence of 0.5 nM R1881 - cell viability counter screen (AID 1259242); further: nearly all actives have a fitted effect of over 45% in size
# How it was run: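 Live-cell protease fluorescence, CellTiter-Fluor, 30 min at 37C. Cells: MDA-kb2, 3,000/well, preincubated 5 hr. Compounds plus 0.5 nM R1881 final, 16 hr, 37C, 0% CO2.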
# [3] = qHTS assay to identify small molecule HDAC inhibitors (AID 1259364);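 further: wild-type HCT-116 cells with endogenous class I/II HDAC activity; top concentration of the series differs between compounds; nearly all actives have a fitted effect of over 45% in size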
# How it was run: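 HCT-116 (wild type), 1,500 cells/well, overnight; compound 2 hr 37C 5% CO2; HDAC-Glo I/II reagent 30 min RT; luminescence readout.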
# [4] = qHTS assay to identify small molecule HDAC inhibitors - cell viability counter screen (AID 1259365); further: series mostly up to about 92 µM; nearly all actives have a fitted effect of over 50% in size
# How it was run: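 To flag cytotoxic hits, 1,500 wild-type HCT-116 cells per well, plated the day before, receive test compounds for 2hr at 37 C before CellTiter-Glo reagent and a luminescence read.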
# [5] = qHTS assay to identify small molecule antagonists of the sonic hedgehog signaling (Shh) pathway - cell viability counter screen (AID 1259367); further: nearly all actives have a fitted effect of over 55% in size; further: potency means the concentration at half of the fitted maximal effect
# How it was run: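 Cytotoxicity was assessed in parallel with Shh reporter activity by measuring live-cell protease fluorescence (CellTiter-Fluor) in NIH/3T3 cells stably carrying Gli1-Luc, treated with compound under conditioned medium stimulation for 23 hr plus 1 hr reagent incubation.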
# [6] = qHTS assay to identify small molecule agonists of the sonic hedgehog signaling (Shh) pathway (AID 1259368; calls by dose curve;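 further: NIH/3T3-derived 3T3Gli1-Luc cells carrying a stable Gli1-driven firefly luciferase reporter; series mostly up to about 92 µM; nearly all actives have a fitted effect of over 15% in size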)
# How it was run: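 Read-out: firefly luciferase luminescence from a Gli1 response element reporter stably integrated in NIH/3T3-derived 3T3Gli1-Luc cells, measured 30 min at room temperature after reagent addition. Compound exposure lasted 24 hr at 37 C, 5% CO2.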
# [7] = qHTS assay to identify small molecule antagonists of the sonic hedgehog signaling (Shh) pathway (AID 1259369; calls by dose curve; further: nearly all actives have a fitted effect of over 45% in size; further: potency means the concentration at half of the fitted maximal effect)
# How it was run: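 Luminescence readout: firefly Luc under Gli1 response element in 3T3Gli1-Luc cells (NIH/3T3 clone). Antagonist mode, stimulation by conditioned medium; compound exposure 24hr at 37 C, 5% CO2.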
# [8] = biological target: Estrogen receptor beta (Homo sapiens) (UniProt Q92731); test: qHTS assay to identify small molecule agonists of the estrogen receptor beta (ER-beta) signaling pathway (AID 1259377; active means well fitted activation curve with a large enough effect in the signal ratio in the repeat runs, not every such curve was filed as active; the % refers to the signal ratio)
# How it was run: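 Screening used GripTite ER-beta-UAS-bla cells held in 2% charcoal-stripped FBS medium. After overnight (16 hr) compound incubation at 37C, beta-lactamase activity was detected with a FRET substrate by fluorescence.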
# [9] = biological target: Estrogen receptor beta (Homo sapiens) (UniProt Q92731); test: qHTS assay to identify small molecule antagonists of the estrogen receptor beta (ER-beta) signaling pathway (AID 1259378; active means well fitted inhibition curve with a large enough effect in the signal ratio in the repeat runs, not every such curve was filed as active; the % refers to the signal ratio)
# How it was run: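 ER-beta-UAS-bla HEK293T (GripTite) cells in 2% charcoal-stripped FBS medium were preincubated 6 hr at 37C, dosed with compound, then stimulated with 1 nM E2 (final) for 16 hr; beta-lactamase reporter read by B/G FRET fluorescence after 2 hr substrate loading.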
# [10] = qHTS assay to identify small molecule agonists of the androgen receptor (AR) signaling pathway in the presence of an antagonist - cell viability counter screen (AID 1259379); further: nearly all actives have a fitted effect of over 25% in size; further: potency means the concentration at half of the fitted maximal effect
# How it was run: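 Viability counter screen: CellTiter-Fluor fluorescence, measured in the same wells as the luciferase read-out. MDA-kb2 cells, 3,000/well, with nilutamide at 3.0uM final and compounds at 15 concentrations, 16 hr at 37C, 0% CO2.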
# [11] = qHTS assay to identify small molecule agonists of the estrogen receptor beta (ER-beta) signaling pathway - cell viability counter screen (AID 1259380); further: nearly all actives have a fitted effect of over 30% in size
# How it was run: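 Luminescence read-out (CellTiter-Glo, 30 min, room temp) taken in the same wells as the beta-lactamase reporter assay; ER-beta-UAS-bla HEK293T cells exposed to DMSO-dissolved compounds for 16 hr at 37C in 2% charcoal-stripped FBS medium.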
# [12] = qHTS assay to identify small molecule antagonists of the estrogen receptor beta (ER-beta) signaling pathway - cell viability counter screen (AID 1259382); further: series mostly up to about 92 µM; nearly all actives have a fitted effect of over 55% in size
# How it was run: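 Luminescent ATP read-out (CellTiter-Glo, 30 min, RT) taken in the same wells as the bla reporter assay. HEK293T ER-beta-UAS-bla cells in 2% charcoal-stripped FBS were exposed to compounds with 1nM E2 for 16 hr at 37C.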
# [13] = qHTS assay to identify small molecule agonists or antagonists of the thyroid stimulating hormone receptor (TSHR) signaling pathway - wild type cell line counter screen (AID 1259384; calls by dose curve)
# How it was run: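 Wild-type HEK293 cells were plated 18 h at 37 C/5% CO2, pin-dosed with compound plus Ro20-1724 medium, held 30 min at room temperature, then given cAMP-d2 and anti-cAMP-cryptate; fluorescence was read after 1 h. Fifteen concentrations, triplicate.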
# [14] = biological target: Thyrotropin receptor (Homo sapiens) (UniProt P16473); test: qHTS assay to identify small molecule antagonists of the thyroid stimulating hormone receptor (TSHR) signaling pathway (AID 1259385; calls by dose curve; further: nearly all actives have a fitted effect of over 20% in size)
# How it was run: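 TSHR-HEK293 cells were plated and held 18 h at 37C/5% CO2, then given compound plus Ro20-1724 and stimulated with TSH at 1.5 ng/mL final. After 30 min at room temperature, cAMP was detected with cAMP-d2/anti-cAMP-cryptate (1 h) by fluorescence.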
# [15] = qHTS assay to identify small molecule agonists of the estrogen receptor alpha (ER-alpha) signaling pathway in the presence of an antagonist - cell viability counter screen (AID 1259386);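 further: cells exposed to compounds for 22 h at 37 °C before the viability read; nearly all actives have a fitted effect of over 30% in size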; further: potency means the concentration at half of the fitted maximal effect
# How it was run: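 Read-out: CellTiter-Fluor fluorescence after 1hr reagent incubation, measured in the same wells as the luciferase readout. VM7Luc4E2 cells were exposed to 15 compound concentrations with 10.0nM ICI-182,780 for 22hr at 37C.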
# [16] = biological target: Estrogen receptor (Homo sapiens) (UniProt P03372); test: qHTS assay to identify small molecule antagonists of the estrogen receptor alpha (ER-alpha) signaling pathway using the BG1 cell line in the presence of 0.1 nM 17-beta-estradiol (AID 1259244); further: potency means the concentration at half of the fitted maximal effect; nearly all actives have a fitted effect of over 50% in size
# How it was run: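 Luminescence after ONE-Glo (30 min, room temperature) measured ERE-luciferase activity in VM7Luc4E2 cells treated 22 h with compound and 0.1 nM final 17beta-estradiol as stimulator.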
# [17] = qHTS assay to identify small molecule agonists of the sonic hedgehog signaling (Shh) pathway - cell viability counter screen (AID 1259366); further: nearly all actives have a fitted effect of over 50% in size
# How it was run: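 Fluorescence from CellTiter-Fluor reports live cells in this counter screen. NIH/3T3-derived Gli1-Luc reporter cells receive test compounds for 24hr at 37C; reagent goes in at 23hr.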
# [18] = biological target: Estrogen receptor (Homo sapiens) (UniProt P03372); test: qHTS assay to identify small molecule agonists of the estrogen receptor alpha (ER-alpha) signaling pathway in the presence of an antagonist (AID 1259383; calls by dose curve; further: top concentration of the series differs between compounds; nearly all actives have a fitted effect of over 15% in size)
# How it was run: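 Luciferase luminescence (ONE-Glo, 30min at room temperature) measured in VM7Luc4E2 cells after 22hr compound exposure at 15 concentrations, with 10.0nM ICI-182,780 final present; cells express endogenous ER-alpha and carry four EREs upstream of luciferase.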
# [19] = biological target: Androgen receptor (Homo sapiens) (UniProt P10275); test: qHTS assay to identify small molecule agonists of the androgen receptor (AR) signaling pathway in the presence of an antagonist (AID 1259381; calls by dose curve; further: nearly all actives have a fitted effect of over 15% in size)
# How it was run: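 Luciferase read-out (ONE-Glo, 30min room temperature) in MDA-kb2 MMTV-reporter cells; agonist mode run in presence of AR antagonist nilutamide, 3.0uM final. Compounds tested as 15-point series, 16hr exposure at 37C, 0% CO2.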
# Estrogen receptor beta (Homo sapiens), sequence (Q92731 whole entry, looked up): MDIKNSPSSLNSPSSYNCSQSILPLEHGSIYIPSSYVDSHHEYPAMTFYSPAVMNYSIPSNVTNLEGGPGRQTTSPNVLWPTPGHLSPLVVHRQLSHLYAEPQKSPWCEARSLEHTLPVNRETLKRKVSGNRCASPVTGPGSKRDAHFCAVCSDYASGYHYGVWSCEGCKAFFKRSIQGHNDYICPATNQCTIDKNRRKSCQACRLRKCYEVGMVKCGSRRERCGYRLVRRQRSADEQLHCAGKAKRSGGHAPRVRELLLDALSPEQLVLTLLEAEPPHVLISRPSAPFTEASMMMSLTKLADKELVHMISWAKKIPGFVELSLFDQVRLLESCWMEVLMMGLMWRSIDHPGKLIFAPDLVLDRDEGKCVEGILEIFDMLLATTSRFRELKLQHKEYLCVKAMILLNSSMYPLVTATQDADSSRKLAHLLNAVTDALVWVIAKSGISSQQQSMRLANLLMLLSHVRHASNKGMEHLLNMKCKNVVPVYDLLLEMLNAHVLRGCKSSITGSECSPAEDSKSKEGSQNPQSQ
# Estrogen receptor (Homo sapiens), sequence (P03372 whole entry, looked up): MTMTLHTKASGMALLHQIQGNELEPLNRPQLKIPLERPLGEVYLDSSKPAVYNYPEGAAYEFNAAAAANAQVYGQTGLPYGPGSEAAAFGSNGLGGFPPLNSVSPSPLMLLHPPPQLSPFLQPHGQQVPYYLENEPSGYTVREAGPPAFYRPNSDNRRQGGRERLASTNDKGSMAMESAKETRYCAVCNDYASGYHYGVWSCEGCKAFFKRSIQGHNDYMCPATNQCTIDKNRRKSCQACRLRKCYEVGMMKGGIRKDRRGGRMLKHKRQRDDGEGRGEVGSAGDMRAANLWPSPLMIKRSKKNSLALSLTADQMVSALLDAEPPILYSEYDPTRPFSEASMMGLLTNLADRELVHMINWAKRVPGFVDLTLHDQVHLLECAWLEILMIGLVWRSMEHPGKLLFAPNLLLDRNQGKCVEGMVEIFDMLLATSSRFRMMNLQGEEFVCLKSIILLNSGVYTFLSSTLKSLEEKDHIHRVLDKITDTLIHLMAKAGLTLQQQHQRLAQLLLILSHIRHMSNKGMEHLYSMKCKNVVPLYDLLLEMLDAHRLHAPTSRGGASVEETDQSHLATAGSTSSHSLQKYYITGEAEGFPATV
# Thyrotropin receptor (Homo sapiens), sequence (P16473 whole entry, looked up): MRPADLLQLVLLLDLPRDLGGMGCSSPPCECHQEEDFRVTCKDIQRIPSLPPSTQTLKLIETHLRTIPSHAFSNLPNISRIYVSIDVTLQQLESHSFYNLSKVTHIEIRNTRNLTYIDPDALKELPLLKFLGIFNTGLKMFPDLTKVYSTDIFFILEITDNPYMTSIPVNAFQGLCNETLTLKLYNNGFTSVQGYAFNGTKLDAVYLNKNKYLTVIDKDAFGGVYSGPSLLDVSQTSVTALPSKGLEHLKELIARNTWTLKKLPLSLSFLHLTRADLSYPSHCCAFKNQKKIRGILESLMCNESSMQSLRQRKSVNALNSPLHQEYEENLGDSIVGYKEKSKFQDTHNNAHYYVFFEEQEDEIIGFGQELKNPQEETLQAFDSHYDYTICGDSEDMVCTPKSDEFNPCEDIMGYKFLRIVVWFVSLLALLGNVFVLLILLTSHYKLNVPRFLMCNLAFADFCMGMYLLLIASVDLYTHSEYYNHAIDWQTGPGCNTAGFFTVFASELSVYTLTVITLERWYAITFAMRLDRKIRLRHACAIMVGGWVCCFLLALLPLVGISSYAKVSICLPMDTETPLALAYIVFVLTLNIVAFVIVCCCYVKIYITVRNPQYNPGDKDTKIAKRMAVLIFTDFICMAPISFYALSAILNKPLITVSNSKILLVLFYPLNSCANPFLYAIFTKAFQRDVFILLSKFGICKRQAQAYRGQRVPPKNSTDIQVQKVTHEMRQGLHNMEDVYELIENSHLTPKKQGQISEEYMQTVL
# Androgen receptor (Homo sapiens), sequence (P10275 whole entry, looked up): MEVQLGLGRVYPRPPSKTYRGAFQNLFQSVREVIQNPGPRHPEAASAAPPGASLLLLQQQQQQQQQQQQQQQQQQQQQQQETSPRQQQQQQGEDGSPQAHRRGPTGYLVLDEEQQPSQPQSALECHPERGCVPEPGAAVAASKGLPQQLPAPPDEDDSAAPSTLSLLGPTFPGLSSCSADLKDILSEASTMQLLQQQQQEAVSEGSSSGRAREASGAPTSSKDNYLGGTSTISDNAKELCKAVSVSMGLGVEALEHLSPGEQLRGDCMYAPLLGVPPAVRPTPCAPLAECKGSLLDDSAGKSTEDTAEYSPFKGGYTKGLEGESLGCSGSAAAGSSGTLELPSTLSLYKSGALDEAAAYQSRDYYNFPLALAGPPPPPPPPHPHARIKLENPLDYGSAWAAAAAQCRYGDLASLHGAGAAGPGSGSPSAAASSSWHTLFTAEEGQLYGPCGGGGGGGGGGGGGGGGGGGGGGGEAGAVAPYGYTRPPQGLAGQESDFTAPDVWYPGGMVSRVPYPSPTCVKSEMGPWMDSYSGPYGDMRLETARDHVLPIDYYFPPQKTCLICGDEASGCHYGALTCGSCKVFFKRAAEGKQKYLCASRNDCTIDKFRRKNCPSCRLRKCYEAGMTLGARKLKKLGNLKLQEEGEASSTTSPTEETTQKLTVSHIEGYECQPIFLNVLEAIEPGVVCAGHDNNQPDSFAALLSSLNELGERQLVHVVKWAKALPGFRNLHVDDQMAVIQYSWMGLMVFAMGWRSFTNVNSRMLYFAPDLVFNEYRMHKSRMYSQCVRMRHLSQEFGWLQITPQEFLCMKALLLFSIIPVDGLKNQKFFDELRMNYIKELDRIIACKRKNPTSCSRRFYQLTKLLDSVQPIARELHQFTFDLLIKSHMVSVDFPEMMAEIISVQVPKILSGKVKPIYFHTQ
SMILES,Potency [1],Potency [2],Potency [3],Potency [4],Potency [5],Potency [6],Potency [7],Potency [8],"activity, negative = inhibition [9]",Potency [10],Potency [11],Potency [12],Potency [13],Potency [14],Potency [15],Potency [16],Potency [17],Potency [9],Potency [18],outcome [19]
ClC(Cl)(Cl)Br,inactive,inactive,inactive,inactive,inactive,inactive,inactive,inactive,-1.76% [at 19 µM] (inactive),inactive,inactive,inactive,inactive,inactive,inactive,–,–,–,–,–
Cn1c(-c2ccccc2)cc(-c2ccccc2)[n+]1C,inactive,–,inactive,inactive,inactive,–,306 nM (active) and inactive,inactive,–,24.3 µM (active) and 19.3 µM (active),inactive,inactive,inactive,inactive,–,5.44 µM (active) and 24.3 µM (active),inactive,inactive,inactive,–
[Cl-].[Cl-].[Cl-].[Fe+3],inactive,inactive,inactive,inactive,inactive,inactive,–,–,–,inactive,inactive,inactive,–,–,inactive,–,inactive,–,–,–
CS(=O)(=O)NC(=O)c1cc(Oc2ccc(C(F)(F)F)cc2Cl)ccc1[N+](=O)[O-],inactive,inactive,inactive,inactive,inactive,–,inactive,inactive,–,inactive,inactive,inactive,inactive,inactive,inactive,–,inactive,–,–,–
Nc1ncn[nH]1,inactive,inactive,inactive,inactive,inactive,inactive,inactive,inactive,–,inactive,inactive,inactive,inactive,inactive,inactive,–,–,inactive,–,–
O=[N+]([O-])c1ccc(Nc2ccccc2)cc1,–,inactive,inactive,inactive,48.9 µM (active),–,17.2 µM (active),inactive,–,30.9 µM (active) and 30.6 µM (active),inactive,inactive,inactive,inactive,27.5 µM (active) and 27.3 µM (active),–,–,–,inactive,–
O=C1CCCO1,inactive,inactive,inactive,inactive,inactive,–,inactive,inactive,–,inactive,inactive,inactive,inactive,inactive,inactive,–,inactive,inactive,–,inactive
CCCCSP(=O)(SCCCC)SCCCC,inactive,inactive,inactive,inactive,inactive,inactive,inactive,inactive,–,inactive,inactive,inactive,inactive,–,inactive,–,–,inactive,–,–
